The record followed here is PubChem BioAssay (NCATS).

Records with an inconclusive call do not appear. Values without a mark were called inactive. The source made the active and inactive calls. The call rests on the fitted dose curve; in most records, active means well fitted curve in the direction sought with a large enough effect; inconclusive means small, poorly fitted or top-dose-only effect, or another doubt; inactive means no such curve, though single readings can be large; an effect the other way counts as inactive or inconclusive.

Experiment [1] deals with MKL-2. In words: qHTS assay to identify novel small-molecules to repurpose for Merkel cell carcinoma treatment (AID 1296009). Further: nearly all actives have a fitted effect of over 60% in size. Conditions: MCC and control cell lines, CellTiter-Glo viability, 72 h; series mostly up to 46 µM. The method in brief:
(§1)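 72 hr, 37 degree celsius; NPC 8-pt / MIPE 11-pt dose response; compound pinned in DMSO; CellTiter-Glo, 10 min RT, luminescence; normalized to no-cell and DMSO controls.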
(Quantitative high-throughput screening tests each substance at several concentrations.)

The test system of experiment [2] is UISO. The description is as above. Conditions: MCC and control cell lines, CellTiter-Glo viability, 72 h; series mostly up to 46 µM. The method in brief:
as §1
A general note: Cellular ATP, detected with luciferase, serves as a proxy for viable cell number.

In experiment [3] the test system is WaGa. The description is as above. Conditions: MCC and control cell lines, CellTiter-Glo viability, 72 h; series mostly up to 46 µM. The method in brief:
as §1

In experiment [4] the test system is C33A. In words: Primary qHTS to identify gynecologic anti-cancer compounds using libraries of approved drugs and bioactive compounds (AID 1345084). Further: nearly all actives have a fitted effect of over 55% in size. The settings on record: Gynecologic cancer cell panel viability, ATPlite luminescence, 48 h; series mostly up to 57.5 µM. The method in brief: (§2)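 48 h compound exposure at 37 C, 5% CO2; five-point qHTS. ATPlite luminescence readout of cell ATP.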

Experiment [5] concerns CAOV3. The description is as above. The settings on record: Gynecologic cancer cell panel viability, ATPlite luminescence, 48 h; series mostly up to 57.5 µM. The method in brief:
as §2

Experiment [6] relates to CASKI. Described as above. Conditions: Gynecologic cancer cell panel viability, ATPlite luminescence, 48 h; series mostly up to 57.5 µM. The method in brief: as §2
Experiment [7] deals with Es-2. Described as above. Conditions: Gynecologic cancer cell panel viability, ATPlite luminescence, 48 h; series mostly up to 57.5 µM. The method in brief: as §2
Experiment [8] has as its system HeLa. The description is as above. The settings on record: Gynecologic cancer cell panel viability, ATPlite luminescence, 48 h; series mostly up to 57.5 µM. The method in brief: as §2
In experiment [9] the test system is NIH3T3. In words: qHTS assay to identify novel small-molecules to repurpose for Merkel cell carcinoma treatment (AID 1296009). Further: nearly all actives have a fitted effect of over 60% in size. The settings on record: MCC and control cell lines, CellTiter-Glo viability, 72 h; at 44.8 µM (top of the series) unless noted. The method in brief: as §1
Experiment [10] has as its system Hek293T. The experiment in a line: Primary qHTS to identify gynecologic anti-cancer compounds using libraries of approved drugs and bioactive compounds (AID 1345084). Further: nearly all actives have a fitted effect of over 55% in size. Conditions: Gynecologic cancer cell panel viability, ATPlite luminescence, 48 h, control line for the selectivity index; series mostly up to 57.5 µM. The method in brief:
as §2
Potency means the concentration at half of the fitted maximal effect.

As to `C[C@H](O)C(=O)Nc1c(I)c(C(=O)NC(CO)CO)c(I)c(C(=O)NC(CO)CO)c1I`, the Potency entry in experiment [1], in experiment [2], in [3], in experiment [4], in [5] and in experiment [6] was “inactive” each time. Also, the Potency entry in [7] and in experiment [8] was “inactive” each time.

On to `Cc1ccc(C(=O)C(C)CN2CCCCC2)cc1` (stereo not given), for which, in [1], the Potency is 10.6 µM (active). Moreover, the call in experiment [9] was inactive. For the same compound, the Potency result in experiment [2], in experiment [4], in experiment [5], in [6], in experiment [7] and in experiment [8] was “inactive” in each case. In addition, the Potency result in [10] was “inactive”.

In the case of `CC(=O)[C@H]1CC[C@H]2[C@@H]3C[C@H](C)C4=CC(=O)CC[C@]4(C)[C@H]3[C@@H](O)C[C@]12C`, the Potency entry in [1], in [2], in experiment [3], in experiment [4], in [5] and in experiment [6] was “inactive” throughout. Moreover, the Potency result in experiment [7] and in experiment [10] was “inactive” in each case. In [9], the outcome was inactive. For the same compound, in experiment [8], the Potency is 15.8 µM (active).

Consider `C[C@H]1[C@H](NC(=O)/C(=N/OC(C)(C)C(=O)O)c2csc(N)n2)C(=O)N1S(=O)(=O)O` (stereo in doubt), for which the Potency entry in experiment [1], in [2], in [3], in [4], in experiment [5] and in [6] was “inactive” each time. The Potency entry in experiment [7], in [8] and in [10] was “inactive” in each case.

With `CCOC(=O)n1ccn(C)c1=S`, the Potency entry in experiment [1], in [2], in experiment [3], in [4], in experiment [5] and in [6] was “inactive” in each case. Also, the Potency entry in [7], in experiment [8] and in experiment [10] was “inactive” each time. Further, in experiment [9], the call was inactive.

Regarding `CC(=O)Nc1c(I)cc(I)c(C(=O)O)c1I`, the Potency result in experiment [1], in [2], in [3], in experiment [4], in experiment [5] and in experiment [6] was “inactive” in each case. Also, the Potency result in [7], in [8] and in experiment [10] was “inactive” in each case. The compound was called inactive in experiment [9].

In the case of `Cc1ccccc1C(=O)Nc1ccc(C(=O)N2CCCC(N(C)C)c3ccccc32)cc1` (stereo not given), the Potency result in [1], in [2], in experiment [3] and in experiment [4] was “inactive” in each case.

As for `COc1cc2c(cc1OC)[C@@H]1CC(=O)[C@@H](CC(C)C)CN1CC2`, the Potency result in [1], in experiment [2], in experiment [3], in experiment [4], in [6] and in [7] was “inactive” in each case. Further, the Potency entry in experiment [8] and in experiment [10] was “inactive” throughout. For the same compound, the outcome in experiment [9] was inactive.

As to `CC(=O)O[C@]1(C(C)=O)CC[C@H]2[C@@H]3C[C@H](C)C4=CC(=O)CC[C@]4(C)[C@H]3CC[C@@]21C`, the Potency result in [1], in experiment [2], in experiment [3], in experiment [4], in [6] and in [7] was “inactive” throughout. Besides, the Potency result in experiment [8] and in experiment [10] was “inactive” each time. The compound was classed as inactive in experiment [9].

In the case of `O=c1ccc2ccccc2o1`, the Potency entry in experiment [1], in experiment [2], in experiment [3], in experiment [4], in experiment [6] and in [7] was “inactive” each time. Also, the Potency entry in experiment [8] and in experiment [10] was “inactive” throughout. Besides, the compound was called inactive in experiment [9].

Consider `CCCCCC=CCC=CCCCCCCCC(=O)OCC`, for which the Potency in experiment [1] is 15 µM (active). For the same compound, the compound was called inactive in [9]. For the same compound, the Potency entry in experiment [2], in [4], in experiment [5], in experiment [6], in [7] and in experiment [8] was “inactive” throughout. Further, in experiment [10], the Potency entry is “inactive”.

`COC(=O)CCc1ccc(OCC(O)CNC(C)C)cc1` (stereo not given): the Potency entry in experiment [1], in [2], in experiment [3], in [4], in experiment [5] and in experiment [6] was “inactive” each time. In addition, the Potency entry in experiment [7], in experiment [8] and in experiment [10] was “inactive” in each case.

For the compound `Cc1nc2n(c(=O)c1CCN1CCC(c3noc4cc(F)ccc34)CC1)CCC[C@H]2O`, the Potency result in experiment [1], in experiment [2], in [3], in [4], in experiment [5] and in [6] was “inactive” in each case. Besides, the Potency result in [7], in [8] and in experiment [10] was “inactive” in each case. Further, the outcome in [9] is “inactive [at 17.4 µM]”.

For the compound `CC(Cc1cccc(C(F)(F)F)c1)NCCOC(=O)c1ccccc1` (stereo not given), the Potency entry in experiment [1], in experiment [2], in [3], in experiment [4], in [5] and in experiment [6] was “inactive” throughout. The Potency result in experiment [7], in experiment [8] and in experiment [10] was “inactive” throughout. The compound was called inactive in experiment [9].

As to `COc1ccc(C2C(=O)c3ccccc3C2=O)cc1`, the Potency result in [1], in [2], in experiment [3], in experiment [4], in [5] and in experiment [6] was “inactive” in each case. Further, the Potency result in experiment [7], in [8] and in experiment [10] was “inactive” each time. The compound was classed as inactive in experiment [9].

As for `CC[C@@H](CO)NCCN[C@@H](CC)CO`, the Potency result in experiment [1], in experiment [2], in experiment [3], in experiment [4], in experiment [5] and in experiment [6] was “inactive” throughout. The Potency entry in experiment [7], in experiment [8] and in experiment [10] was “inactive” in each case. Also, in experiment [9], the compound was classed as inactive.

As to `C[C@]12C=CC(=O)C=C1[C@@H](F)C[C@@H]1[C@@H]2[C@@H](O)C[C@@]2(C)[C@H]1CC[C@]2(O)C(=O)CO`, the Potency result in [1], in [2], in experiment [3], in experiment [4], in experiment [5] and in experiment [6] was “inactive” in each case. Moreover, the Potency entry in experiment [7], in [8] and in experiment [10] was “inactive” throughout.

Turning to `CC1(C)O[C@@H]2C[C@H]3[C@@H]4CCC5=CC(=O)CC[C@]5(C)[C@@]4(F)[C@@H](O)C[C@]3(C)[C@]2(C(=O)CCl)O1`, the Potency entry in experiment [1], in [2], in [3], in experiment [4], in experiment [5] and in experiment [6] was “inactive” throughout. Moreover, the Potency result in experiment [7], in experiment [8] and in experiment [10] was “inactive” in each case.

Consider `CN1CCC[C@@H]1c1cccnc1`, for which the Potency entry in [1], in experiment [2], in experiment [3], in experiment [4], in experiment [5] and in experiment [6] was “inactive” throughout. Also, the Potency result in [7], in [8] and in experiment [10] was “inactive” throughout.

With `CCCCN1CCCC1C(=O)Nc1c(C)cc(C)cc1C` (stereo not given), the Potency entry in experiment [1], in experiment [2], in experiment [3], in experiment [4], in [5] and in experiment [6] was “inactive” in each case. Also, the Potency entry in experiment [7], in experiment [8] and in experiment [10] was “inactive” each time.

As for `C[C@@H]1C[C@H]2[C@@H]3CCC4=CC(=O)C=C[C@]4(C)[C@@]3(F)[C@@H](O)C[C@]2(C)[C@H]1C(=O)CO`, the Potency entry in experiment [1], in [2], in experiment [3], in experiment [4], in [5] and in experiment [6] was “inactive” each time. Further, the Potency entry in [7], in [8] and in [10] was “inactive” in each case.
